Results filed as inconclusive are left out. Activity calls are given as the source filed them. Rule for the calls: active = hit-call score of the fitted dose curve at least 0.9, where 1 is the maximum; inconclusive = response in the unintended direction; inactive = score below 0.9.

Sequence of rat Opioid Receptor, Non-selective Binding, Oprm1 (gene 25601) (P33535 whole entry, looked up): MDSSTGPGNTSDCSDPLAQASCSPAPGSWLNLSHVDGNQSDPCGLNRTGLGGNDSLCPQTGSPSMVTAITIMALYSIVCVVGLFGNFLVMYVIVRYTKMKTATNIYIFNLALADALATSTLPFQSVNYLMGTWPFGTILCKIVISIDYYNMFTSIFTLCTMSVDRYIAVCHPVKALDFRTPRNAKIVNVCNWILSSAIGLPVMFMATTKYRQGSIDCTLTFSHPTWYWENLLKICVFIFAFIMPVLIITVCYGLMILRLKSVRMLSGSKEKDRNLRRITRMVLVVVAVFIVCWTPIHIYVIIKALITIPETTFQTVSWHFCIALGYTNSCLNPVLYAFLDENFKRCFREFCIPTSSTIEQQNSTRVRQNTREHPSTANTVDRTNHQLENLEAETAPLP

The target of the first experiment is rat Opioid Receptor, Non-selective Binding, Oprm1 (gene 25601) (UniProt P33535). In words: NVS_GPCR_rOpiate_NonSelective: NovaScreen (NVS) G Protein-Coupled Receptor Assay for rat Opioid Receptor, Non-selective Binding (AID 2283318). The method in brief:
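Rat forebrain membranes, cell-free radioligand binding with filter-based scintillation counting, read 1.5 h after dosing. Primary screen in duplicate at 25 uM; actives retested in concentration series. Loss of signal versus DMSO baseline scored.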
For the compound `NCc1cccc(C2CCN(C(=O)c3ccc(C#Cc4ccccc4F)o3)CC2)c1`, the AC50 (in general, the midpoint of the concentration-response curve, whichever way the signal moves) was 12.1 µM (active). For the compound `O=C(O)Cc1cc(I)c(Oc2ccc(O)c(I)c2)c(I)c1`, the outcome was inactive. Regarding `CCN(Cc1cccnc1)C(=O)c1cccc(Cl)c1[C@]1(C)C(=O)N(Cc2ccc(OC)cc2OC)c2ccc(Cl)cc21`, the AC50 was 5.25 µM (active). Turning to `Clc1cc(Cl)c2c(c1)N=C1CCCCCN1C2`, the AC50 is 7.31 µM (active). `COc1ccc2cc(S(=O)(=O)N[C@H](CC(=O)N[C@H](Cc3ccc(CN4[C@H](C)CCC[C@@H]4C)cc3)C(=O)N(C)C(C)C)c3ccc4c(c3)OCO4)ccc2c1`: the AC50 was 17.7 µM (active).

`O=C1c2ccccc2C(=O)N1CCc1noc(-c2ccc(CN3CCCCCC3)s2)n1`: the AC50 was 21.1 µM (active).

For the compound `Clc1ccccc1C(c1ccccc1)(c1ccccc1)n1ccnc1`, the call was inactive. `c1ccc(C[n+]2cccc3ccccc32)cc1`: the AC50 is 14.5 µM (active). Take `CN(C[C@@H](CC[N+]12CCC(C3CCCCC3)(CC1)CC2)c1ccc(Cl)c(Cl)c1)C(=O)c1cc(C(F)(F)F)cc(C(F)(F)F)c1`: the AC50 was 35.5 µM (active).

In the case of `Cc1occc1C(=O)Nc1ccc(C(=O)N2CCC(F)(F)/C(=C\C(=O)N3CCC(N4CCCCC4)CC3)c3ccccc32)cc1`, the AC50 is 5.85 µM (active). For `O=c1[nH]sc2ccccc12`, the AC50 is 19.6 µM (active). In the case of `CN(C)c1ccc(C(=C2C=CC(=[N+](C)C)C=C2)c2ccc(N(C)C)cc2)cc1`, the AC50 is 2.21 µM (active). Take `CC/C(=C(/CC)c1ccc(O)cc1)c1ccc(O)cc1`: the AC50 is 12 µM (active). As to `CCN(CC)C(=O)c1cc(S(=O)(=O)Cc2ccccc2)c(N2CCC(c3ccccc3)CC2)cc1N(CC)CCN(C)C`, the compound was called inactive. Take `COc1cccc([C@H](O)C2CCN(CCc3ccc(F)cc3)CC2)c1OC`: the half-maximal activity concentration (AC50) is 6.91 µM (active).

On to `CN(C)C(=O)C1(N2CCCCC2)CCN(CC[C@@]2(c3ccc(Cl)c(Cl)c3)CN(C(=O)c3ccccc3)CCO2)CC1`, for which the AC50 was 1.73 µM (active).

System in the next experiment: not listed separately
In words: NVS_IC_rCaDHPRCh_L: NovaScreen (NVS) Ion Channel Assay for rat Calcium Channel, Type L, Dihydropyridine Site (CaDHPRCh_L) (AID 2283320). Here is the method: NVS_IC_rCaDHPRCh_L is a biochemical, single-readout assay that uses extracted gene-proteins from Rat cortical membranes in a tissue-based cell-free assay. Measurements were taken 1 hour after chemical dosing in a 48-well plate.NVS_IC_rCaDHPRCh_L is one of one assay component(s) measured or calculated from the NVS_IC_rCaDHPRCh_L assay. It is designed to make measurements of radioligand binding, a form of binding reporter, as detected with scintillation counting signals by Filter-based radiodetection technology.Data from the assay component NVS_IC_rCaDHPRCh_L was analyzed into 1 assay endpoint. This assay endpoint, NVS_IC_rCaDHPRCh_L, was analyzed in the positive analysis fitting direction relative to DMSO as the negative control and baseline of activity. Using a type of binding reporter, loss-of-signal activity can be used to understand changes in the binding as they relate to the gene Cacna1a. Furthermore, this assay endpoint can be referred to as a primary readout, because the performed assay has only produced 1 assay endpoint. To generalize the intended target to other relatable targets, this assay endpoint is annotated to the ion channel intended target family, where the subfamily is calcium channel.
Binding assays used specific radioligands (tritiated, iodinated) with non-radioactive competitive displacement ligands in agonist or antagonist protocols (as indicated) and various reference compounds and inhibitors to titrate specific binding to receptors and transporters. Most enzyme assays (CYPs, kinases, phosphatases, proteases, HDACs) used recombinant protein and specific substrates (fluorescence mostly, some colorimetric and radioactive) and inhibitors, followed by a biochemical separation of substrate and product. All assays for the biochemical HTS were initially run in duplicate at a single concentration (10 uM for CYP450 assays and 25 uM for all others). Assay-chemical combinations meeting a pre-defined threshold (e.g., 30% inhibition and other criteria defined below) were then run in singleton concentration-response format with maximum concentration of 20 uM for CYPs and 50 uM for all others. Each assay was run with positive and negative controls, and concurrent controls on every plate. The follow-up (secondary) screen tested active chemical-pairs in concentration series, as well as a few additional assays not tested in the primary screen, some selected negative inactives, and several cases re-run in the concentration series for confirmatory purposes.
With `NCc1cccc(C2CCN(C(=O)c3ccc(C#Cc4ccccc4F)o3)CC2)c1`, the AC50 was 21.1 µM (active). Still for that read-out and setting: in the case of `CCN(Cc1cccnc1)C(=O)c1cccc(Cl)c1[C@]1(C)C(=O)N(Cc2ccc(OC)cc2OC)c2ccc(Cl)cc21` it was 5.48 µM (active); in that of `COc1ccc2cc(S(=O)(=O)N[C@H](CC(=O)N[C@H](Cc3ccc(CN4[C@H](C)CCC[C@@H]4C)cc3)C(=O)N(C)C(C)C)c3ccc4c(c3)OCO4)ccc2c1`, 21.5 µM (active). The same measure, in the same setting: to `O=C1c2ccccc2C(=O)N1CCc1noc(-c2ccc(CN3CCCCCC3)s2)n1` belongs 6.2 µM (active).

For `CCOC(=O)O[C@H](C)OC(=O)c1ccc2c(c1)cc(C(=O)NC1CCN(C(C)C)CC1)n2Cc1cc(-c2ccc(Cl)s2)on1`, the AC50 was 9.36 µM (active). Take `CCCCCCCCN(C)CCCCCCCC`: the AC50 was 16.4 µM (active). As to `CN(C)c1ccc(C(=C2C=CC(=[N+](C)C)C=C2)c2ccc(N(C)C)cc2)cc1`, the AC50 was 4.99 µM (active). On to `COc1cccc([C@H](O)C2CCN(CCc3ccc(F)cc3)CC2)c1OC`, for which the AC50 is 25 µM (active). Regarding `CN(C)C(=O)C1(N2CCCCC2)CCN(CC[C@@]2(c3ccc(Cl)c(Cl)c3)CN(C(=O)c3ccccc3)CCO2)CC1`, the AC50 was 0.655 µM (active).

Source of the values: PubChem BioAssay (EPA / NIEHS).
